The values that follow come from PubChem BioAssay (NCATS).

Inconclusive results are not listed. Active and inactive are the calls of the source. Calls follow the shape of the dose curve; as a rule, active = well fitted cell-killing curve with a large enough effect; inconclusive = small, poorly fitted or top-dose-only effect, or effect the other way; inactive = flat fitted curve, though single readings scatter.
% is scaled to controls: 0 for no effect and ±100 for the full control effect; potency is read from the fitted curve at half-maximal effect.

In the first assay the test system is Es-2. In words: Primary qHTS to identify gynecologic anti-cancer compounds using libraries of approved drugs and bioactive compounds (AID 1345084). Also: nearly all actives have a fitted effect of over 55% in size. As to conditions: Gynecologic cancer cell panel viability, ATPlite luminescence, 48 h; series mostly up to 57.5 µM; activity change, negative = cytotoxicity: at the top concentration. Summed up: (§1)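 Five-point cytotoxicity, 48 h drug exposure at 37 C, 5% CO2, on cells seeded 16 h beforehand. ATP content read by ATPlite luminescence.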
As to `CCc1c2c(nc3ccc(OC(=O)N4CCC(N5CCCCC5)CC4)cc13)-c1cc3c(c(=O)n1C2)COC(=O)[C@]3(O)CC`, the Potency is 14.1 µM (active).
For the compound `CCc1cc(C(N)=S)ccn1`, the “activity change, negative = cytotoxicity” value was 2.64% (inactive).
On to `COc1ccc2cc3[n+](cc2c1OC)CCc1cc2c(cc1-3)OCO2`, for which the Potency was 15.8 µM (active).
With `CCOC(=O)[C@H](CCc1ccccc1)N[C@H]1CCc2ccccc2N(CC(=O)O)C1=O`, the “activity change, negative = cytotoxicity” value is -17.3% (inactive).
For the compound `COC(=O)Nc1nc2ccc(C(=O)c3ccccc3)cc2[nH]1`, the Potency was 2.82 µM (active).

The next assay deals with HeLa. The assay is described as above. As to conditions: Gynecologic cancer cell panel viability, ATPlite luminescence, 48 h; series mostly up to 57.5 µM; activity change, negative = cytotoxicity: at the top concentration. Summed up:
as §1
Background: In ATP-based viability assays light output follows the ATP content of the culture.
On to `CCCCOc1ccc(CC(=O)NO)cc1`, for which the “activity change, negative = cytotoxicity” value is -1.94% (inactive).
For the compound `COC(=O)Nc1nc2ccc(Sc3ccccc3)cc2[nH]1`, the Potency was 2.24 µM (active).
On to `Oc1c(Cl)cc(Cl)c2cccnc12`, for which the “activity change, negative = cytotoxicity” value was -13% (inactive).
Turning to `CC(C)C[C@H](NC(=O)[C@H](CCc1ccccc1)NC(=O)CN1CCOCC1)C(=O)N[C@@H](Cc1ccccc1)C(=O)N[C@@H](CC(C)C)C(=O)[C@@]1(C)CO1`, the Potency is 0.794 µM (active).
For the compound `Clc1ccccc1CN1CCc2sccc2C1`, the “activity change, negative = cytotoxicity” value is -8.32% (inactive).
Take `O=C(O)c1ccc(-n2nc(-c3ccccc3O)nc2-c2ccccc2O)cc1`: the “activity change, negative = cytotoxicity” value was -7.71% (inactive).
On the same count and under the same terms, then `CCC(=O)O[C@]1(C(=O)SCF)[C@H](C)C[C@H]2[C@@H]3C[C@H](F)C4=CC(=O)C=C[C@]4(C)[C@@]3(F)[C@@H](O)C[C@@]21C`, with 4.54% (inactive); and `N=C(N)c1ccc(OCCCCCOc2ccc(C(=N)N)cc2)cc1`, with -22% (inactive); and `Cc1cc(NS(=O)(=O)c2ccc(N)cc2)no1`, with 4.09% (inactive).
`COC(=O)Nc1nc2ccc(S(=O)c3ccccc3)cc2[nH]1` (stereo unspecified): the Potency is 2.82 µM (active).
On the same count and under the same terms, then `Nc1nc(=S)c2[nH]cnc2[nH]1`, with 1.41 µM (active); and `Nc1nc(F)nc2c1ncn2[C@@H]1O[C@H](CO)[C@@H](O)[C@@H]1O`, with “inactive”.
Regarding `CCc1c2c(nc3ccc(OC(=O)N4CCC(N5CCCCC5)CC4)cc13)-c1cc3c(c(=O)n1C2)COC(=O)[C@]3(O)CC`, the “activity change, negative = cytotoxicity” value is -1.76% (inactive).
The same measure, in the same setting: then `CCc1cc(C(N)=S)ccn1`, with -15.2% (inactive); and `CNCC[C@H](Oc1cccc2ccccc12)c1cccs1`, with -16.6% (inactive).
Still for that read-out and setting: then `CCOC(=O)[C@H](CCc1ccccc1)N[C@H]1CCc2ccccc2N(CC(=O)O)C1=O`, with 10.5% (inactive).
With `COC(=O)Nc1nc2ccc(C(=O)c3ccccc3)cc2[nH]1`, the Potency was 1 µM (active).

In another assay the test system is Hek293T. Described as above. As to conditions: Gynecologic cancer cell panel viability, ATPlite luminescence, 48 h, control line for the selectivity index; series mostly up to 57.5 µM; activity change, negative = cytotoxicity: at the top concentration. The method in brief:
as §1
In the case of `CCN[C@H]1C[C@H](C)S(=O)(=O)c2sc(S(N)(=O)=O)cc21`, the “activity change, negative = cytotoxicity” value is 5.68% (inactive).
For the compound `Cc1c(-c2ccc(O)cc2)n(Cc2ccc(OCCN3CCCCCC3)cc2)c2ccc(O)cc12`, the “activity change, negative = cytotoxicity” value is -0.301% (inactive).
On the same count and under the same terms, then `CCCCOc1ccc(CC(=O)NO)cc1`, with -7.78% (inactive); and `CCn1cc(C(=O)O)c(=O)c2cc(F)c(N3CCNCC3)cc21`, with 4.42% (inactive).
`COc1cc(NCc2ccc3nc(N)nc(N)c3c2C)cc(OC)c1OC`: the Potency was 0.1 µM (active).
For the compound `NC(=O)c1cccnc1`, the “activity change, negative = cytotoxicity” value was -2.9% (inactive).
On the same count and under the same terms, then `O=C(N[C@H](CO)[C@H](O)c1ccc([N+](=O)[O-])cc1)C(Cl)Cl`, with -25.4% [at 116 µM] (inactive).
Same read-out and setting: then `COc1cc2ncnc(Nc3cccc(Cl)c3)c2cc1OC`, with -1.33% (inactive).
Regarding `CC(C)C[C@H](NC(=O)[C@H](CCc1ccccc1)NC(=O)CN1CCOCC1)C(=O)N[C@@H](Cc1ccccc1)C(=O)N[C@@H](CC(C)C)C(=O)[C@@]1(C)CO1`, the Potency was 0.251 µM (active).
Consider `Clc1ccccc1CN1CCc2sccc2C1`, for which the “activity change, negative = cytotoxicity” value was -6.24% (inactive).
On the same count and under the same terms, then `O[C@@H](CNC[C@H](O)[C@H]1CCc2cc(F)ccc2O1)[C@@H]1CCc2cc(F)ccc2O1`, with -4.08% (inactive); and `CCC(=O)O[C@]1(C(=O)SCF)[C@H](C)C[C@H]2[C@@H]3C[C@H](F)C4=CC(=O)C=C[C@]4(C)[C@@]3(F)[C@@H](O)C[C@@]21C`, with -3.86% (inactive).
For the compound `Cc1cc(NS(=O)(=O)c2ccc(N)cc2)no1`, the “activity change, negative = cytotoxicity” value was -1.75% (inactive).
In the case of `NC(N)=NC(N)=NCCc1ccccc1`, the “activity change, negative = cytotoxicity” value was -18.1% (inactive).
Regarding `Cc1noc(NS(=O)(=O)c2ccc(N)cc2)c1C`, the “activity change, negative = cytotoxicity” value was 1.9% (inactive).
With `Nc1nc(F)nc2c1ncn2[C@@H]1O[C@H](CO)[C@@H](O)[C@@H]1O`, the Potency entry was “inactive”.
As to `CCc1c2c(nc3ccc(OC(=O)N4CCC(N5CCCCC5)CC4)cc13)-c1cc3c(c(=O)n1C2)COC(=O)[C@]3(O)CC`, the “activity change, negative = cytotoxicity” value is -9.49% (inactive).
`CCc1cc(C(N)=S)ccn1`: the “activity change, negative = cytotoxicity” value is -4.02% (inactive).
With `CCOC(=O)[C@H](CCc1ccccc1)N[C@H]1CCc2ccccc2N(CC(=O)O)C1=O`, the “activity change, negative = cytotoxicity” value is 7.5% (inactive).
